# Test results taken from PubChem BioAssay.
# Results filed as inconclusive are left out. The source made the active and inactive calls.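 How the source made its calls, unless noted: active means differentiation response of at least 50%, scaled between solvent and reference control, from cells with both markers; inactive means the rest.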
# Tests used:
# [1] = rapamycin-like changes in RPL19A-GFP expression – cell-based, S. cerevisiae, multiplex flow cytometry, primary screen (AID 1862; in the data active means percent of DMSO control GFP below about 86%;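 further: lower values mimic rapamycin by blocking the RPL19A rise seen in DMSO cells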); details: S. cerevisiae RPL19A-GFP strain, flow cytometry fluorescence, 3 h; at 10 µM; stronger effect = lower value
# [2] = TOR pathway GLN3 branch reporter MEP2-GFP changes – S. cerevisiae, multiplex flow cytometry, primary screen (AID 1867;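 active means GFP response, as percent of the DMSO control, above the screen-wide mean plus 3 SD, about 139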;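 further: median GFP channel fluorescence of barcode-gated MEP2-GFP cells measured by flow cytometry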); details: S. cerevisiae MEP2-GFP strain, 3 h, at 10 µM, stronger effect = higher value, 100% means same as DMSO wells
# [3] = TOR pathway RTG branch CIT2 reporter changes – S. cerevisiae, GFP fusion, multiplex flow cytometry, primary screen (AID 1870;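 active means percent response above a set limit, the screen-wide mean plus 3 SD, cut at about 130% in these data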;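 further: barcoded CIT2-GFP strain pooled with four other GFP strains with rapamycin as positive control; median GFP fluorescence per well over plate mean of DMSO wells so 100% = DMSO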); details: S. cerevisiae CIT2-GFP expression, 3 h, at 10 µM, stronger effect = higher value
# [4] = TOR pathway LAP4-GFP level changes – S. cerevisiae, multiplex flow cytometry, primary screen (AID 1873;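 active means GFP signal, as percent of the solvent control, above the screen mean plus 3 SD, about 149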); details: S. cerevisiae LAP4-GFP expression, 3 h, at 10 µM, stronger effect = higher value
# [5] = yeast AGP1-GFP level changes, GLN3 branch – cell-based, multiplex flow cytometry, S. cerevisiae, primary screen (AID 1887;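 active means GFP signal above the screen-wide mean plus 3 SD, that is over about 124.5% of the solvent control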;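 further: AGP1-GFP fusion strain of S. cerevisiae within a five-strain barcoded multiplex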); details: 3 h, at 10 µM, stronger effect = higher value
# [6] = reduced mouse 2C T cell binding to pMHC/ICAM-1 vesicles – MLPCN validation set, flow cytometry, LFA-1/ICAM-1 modulator project, pilot screen (AID 2523;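 active means response below a set limit, under 55% cells CD8-positive and vesicle-bound, and CD8 cells' 90th-percentile brightness under 279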;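 on vesicle binding response: mean PE anti-B7-1 fluorescence of CD8+ cells relative to row control; 100% = QL9-loaded vesicles with DMSO vehicle in the same plate row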); details: 2C mouse CD8+ T cells, at 7 µM, stronger effect = lower value; double positive events: measured here: CD8+/vesicle+ event percentage
# [7] = target: Integrin beta-1 (Homo sapiens) + Integrin alpha-4 (Homo sapiens) (UniProt P13612+P05556); experiment: alpha4beta1 integrin LIBS antibody binding reduction – U937 cells, HUTS-21 mAb, flow cytometry, validation set, VLA-4 allosteric modulator project, pilot screen (AID 2674;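 active means inhibition above 50%, about 3 SD of the validation set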;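 further: antibody binding induced by the VLA-4 ligand LDV present at three times its Kd; 0% = LDV ligand with antibody and no compound and 100% = antibody without LDV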); details: HUTS-21 LIBS mAb binding, at 6.7 µM, stronger effect = higher value, binding induced by LDV ligand
# Integrin beta-1 (Homo sapiens) + Integrin alpha-4 (Homo sapiens), sequence (P05556 whole entry, looked up): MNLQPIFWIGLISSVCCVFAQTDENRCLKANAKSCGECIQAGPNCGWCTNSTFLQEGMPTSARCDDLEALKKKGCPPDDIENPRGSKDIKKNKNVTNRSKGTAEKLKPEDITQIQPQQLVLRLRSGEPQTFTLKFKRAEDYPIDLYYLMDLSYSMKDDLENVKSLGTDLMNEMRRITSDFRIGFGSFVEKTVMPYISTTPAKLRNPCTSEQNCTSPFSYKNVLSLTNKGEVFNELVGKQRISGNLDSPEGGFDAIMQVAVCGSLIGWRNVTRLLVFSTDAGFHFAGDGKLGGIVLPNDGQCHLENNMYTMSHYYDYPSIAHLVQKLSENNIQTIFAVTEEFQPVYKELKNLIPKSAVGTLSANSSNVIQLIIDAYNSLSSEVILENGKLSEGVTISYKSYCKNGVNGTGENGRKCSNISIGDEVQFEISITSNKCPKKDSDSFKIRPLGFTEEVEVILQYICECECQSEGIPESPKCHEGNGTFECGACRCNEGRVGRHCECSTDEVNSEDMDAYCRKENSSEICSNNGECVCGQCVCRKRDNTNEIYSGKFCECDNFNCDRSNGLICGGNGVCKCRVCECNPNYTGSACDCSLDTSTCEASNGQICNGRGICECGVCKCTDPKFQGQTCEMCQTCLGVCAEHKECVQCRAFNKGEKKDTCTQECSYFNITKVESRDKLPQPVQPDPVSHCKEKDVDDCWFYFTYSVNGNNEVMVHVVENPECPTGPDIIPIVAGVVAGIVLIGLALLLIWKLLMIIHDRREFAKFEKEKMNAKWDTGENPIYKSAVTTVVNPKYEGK
# Integrin beta-1 (Homo sapiens) + Integrin alpha-4 (Homo sapiens), sequence (P13612 whole entry, looked up): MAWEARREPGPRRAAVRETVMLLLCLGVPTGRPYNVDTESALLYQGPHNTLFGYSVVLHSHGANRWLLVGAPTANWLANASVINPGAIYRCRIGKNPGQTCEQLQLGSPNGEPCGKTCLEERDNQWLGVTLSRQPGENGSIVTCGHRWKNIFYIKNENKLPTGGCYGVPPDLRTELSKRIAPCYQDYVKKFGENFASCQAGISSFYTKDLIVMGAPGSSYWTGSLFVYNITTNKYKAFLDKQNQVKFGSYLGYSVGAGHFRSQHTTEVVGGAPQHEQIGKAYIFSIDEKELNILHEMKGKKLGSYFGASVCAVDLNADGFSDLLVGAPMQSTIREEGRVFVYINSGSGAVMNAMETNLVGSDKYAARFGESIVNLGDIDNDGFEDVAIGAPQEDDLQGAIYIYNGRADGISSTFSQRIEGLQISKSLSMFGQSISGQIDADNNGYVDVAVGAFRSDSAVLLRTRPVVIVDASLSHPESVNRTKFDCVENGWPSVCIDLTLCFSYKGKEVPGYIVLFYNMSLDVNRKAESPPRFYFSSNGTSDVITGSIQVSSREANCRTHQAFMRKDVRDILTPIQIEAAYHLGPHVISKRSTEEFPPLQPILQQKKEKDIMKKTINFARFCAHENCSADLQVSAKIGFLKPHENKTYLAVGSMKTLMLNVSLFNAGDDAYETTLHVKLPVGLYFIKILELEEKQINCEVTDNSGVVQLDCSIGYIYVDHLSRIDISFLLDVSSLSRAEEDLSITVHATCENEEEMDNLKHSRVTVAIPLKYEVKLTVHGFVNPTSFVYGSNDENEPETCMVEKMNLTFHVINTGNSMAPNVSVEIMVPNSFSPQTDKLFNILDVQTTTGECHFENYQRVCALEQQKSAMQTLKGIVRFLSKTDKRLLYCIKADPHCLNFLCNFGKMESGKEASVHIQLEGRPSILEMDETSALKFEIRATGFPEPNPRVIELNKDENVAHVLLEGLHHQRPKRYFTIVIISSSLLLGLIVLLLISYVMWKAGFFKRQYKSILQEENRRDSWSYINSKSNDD
# [8] = calorie-restriction mimetic ROS inhibitors, yeast – validation compound set, pilot screen (AID 2706;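 active means superoxide response below 65% of plate, a cut near 3 SD across the whole screen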;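 further: yeast exposed to compound for one week at 30 degrees C before staining; 100% = mean of all compound wells on the same plate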); details: S. cerevisiae aging, superoxide DHE fluorescence; at 10 µM; stronger effect = lower value
# [9] = target: Beta-adrenergic receptor kinase 1 (Homo sapiens) (UniProt P25098); experiment: GRK2 binders displacing RNA aptamer, biochemical, validation, human GRK2, bead flow cytometry (AID 488806;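 active means aptamer binding inhibition above 30%, about 3 SD of noise from non-fluorescent compounds; inactive means inhibition at or below 30%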); details: bead-bound GRK2, FAM-aptamer displacement, at 10 µM, stronger effect = higher value
# Beta-adrenergic receptor kinase 1 (Homo sapiens), sequence (P25098 whole entry, looked up): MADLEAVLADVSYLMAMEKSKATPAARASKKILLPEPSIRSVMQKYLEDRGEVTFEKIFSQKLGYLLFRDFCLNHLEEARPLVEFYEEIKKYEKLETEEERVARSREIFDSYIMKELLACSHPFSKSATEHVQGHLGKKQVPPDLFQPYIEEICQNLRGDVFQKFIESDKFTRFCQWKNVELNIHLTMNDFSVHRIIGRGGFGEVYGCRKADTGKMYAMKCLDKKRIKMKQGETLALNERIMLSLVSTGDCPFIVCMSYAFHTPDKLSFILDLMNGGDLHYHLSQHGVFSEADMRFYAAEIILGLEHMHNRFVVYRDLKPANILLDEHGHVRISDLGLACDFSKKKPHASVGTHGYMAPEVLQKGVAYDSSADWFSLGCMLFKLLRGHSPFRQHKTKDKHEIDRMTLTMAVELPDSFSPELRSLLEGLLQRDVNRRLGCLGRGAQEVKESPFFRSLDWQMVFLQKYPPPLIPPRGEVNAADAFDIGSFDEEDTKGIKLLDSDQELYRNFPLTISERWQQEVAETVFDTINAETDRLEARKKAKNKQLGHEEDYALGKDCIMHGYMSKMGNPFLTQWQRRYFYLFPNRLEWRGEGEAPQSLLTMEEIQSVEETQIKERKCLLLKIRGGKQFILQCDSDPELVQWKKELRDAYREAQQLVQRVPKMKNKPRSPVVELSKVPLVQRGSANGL
# [10] = target: Beta-2 adrenergic receptor (Homo sapiens) (UniProt P07550); experiment: agonist-induced loss of surface beta2AR – cell-based, FAP fluorogen, flow cytometry, validation set, pilot screen (AID 504459;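 active means percent response above 42, roughly 3 SD of non-fluorescent test compounds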;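 further: agonist-driven loss of surface beta2AR via internalization measured by FAP dye flow cytometry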); details: Am2.2-beta2AR cells, at 10 µM, stronger effect = higher value
# Beta-2 adrenergic receptor (Homo sapiens), sequence (P07550 whole entry, looked up): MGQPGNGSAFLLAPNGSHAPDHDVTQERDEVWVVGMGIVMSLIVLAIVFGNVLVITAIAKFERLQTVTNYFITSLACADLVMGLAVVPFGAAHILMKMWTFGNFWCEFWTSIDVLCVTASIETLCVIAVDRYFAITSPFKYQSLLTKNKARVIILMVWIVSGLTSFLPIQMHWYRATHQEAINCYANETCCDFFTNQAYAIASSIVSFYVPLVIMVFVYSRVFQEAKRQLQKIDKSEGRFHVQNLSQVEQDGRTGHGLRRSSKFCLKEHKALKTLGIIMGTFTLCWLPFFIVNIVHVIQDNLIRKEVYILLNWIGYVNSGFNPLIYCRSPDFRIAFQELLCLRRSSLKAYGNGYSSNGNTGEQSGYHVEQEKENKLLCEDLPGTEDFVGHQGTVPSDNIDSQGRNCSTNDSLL
# [11] = target: AP-2 complex subunit beta (Homo sapiens) (UniProt P63010); experiment: beta-arrestin/AP2 interaction blockers – biochemical, validation set, GST-AP2 beads, flow cytometry, pilot screen (AID 504541;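 active means inhibition above 54%, about 3 SD of non-fluorescent compounds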;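 further: AP2 carries R879A mutation and is captured from E. coli lysate; bead-bound FITC arrestin peptide fluorescence measuring arrestin peptide binding to AP2; 0% = DMSO wells and 100% = excess unlabeled arrestin peptide control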); details: FITC arrestin peptide, at 10 µM, stronger effect = higher value, AP2 beta2 appendage fragment, R879A mutant
# AP-2 complex subunit beta (Homo sapiens), sequence (P63010 whole entry, looked up, the tested form may be a part, one chain of several): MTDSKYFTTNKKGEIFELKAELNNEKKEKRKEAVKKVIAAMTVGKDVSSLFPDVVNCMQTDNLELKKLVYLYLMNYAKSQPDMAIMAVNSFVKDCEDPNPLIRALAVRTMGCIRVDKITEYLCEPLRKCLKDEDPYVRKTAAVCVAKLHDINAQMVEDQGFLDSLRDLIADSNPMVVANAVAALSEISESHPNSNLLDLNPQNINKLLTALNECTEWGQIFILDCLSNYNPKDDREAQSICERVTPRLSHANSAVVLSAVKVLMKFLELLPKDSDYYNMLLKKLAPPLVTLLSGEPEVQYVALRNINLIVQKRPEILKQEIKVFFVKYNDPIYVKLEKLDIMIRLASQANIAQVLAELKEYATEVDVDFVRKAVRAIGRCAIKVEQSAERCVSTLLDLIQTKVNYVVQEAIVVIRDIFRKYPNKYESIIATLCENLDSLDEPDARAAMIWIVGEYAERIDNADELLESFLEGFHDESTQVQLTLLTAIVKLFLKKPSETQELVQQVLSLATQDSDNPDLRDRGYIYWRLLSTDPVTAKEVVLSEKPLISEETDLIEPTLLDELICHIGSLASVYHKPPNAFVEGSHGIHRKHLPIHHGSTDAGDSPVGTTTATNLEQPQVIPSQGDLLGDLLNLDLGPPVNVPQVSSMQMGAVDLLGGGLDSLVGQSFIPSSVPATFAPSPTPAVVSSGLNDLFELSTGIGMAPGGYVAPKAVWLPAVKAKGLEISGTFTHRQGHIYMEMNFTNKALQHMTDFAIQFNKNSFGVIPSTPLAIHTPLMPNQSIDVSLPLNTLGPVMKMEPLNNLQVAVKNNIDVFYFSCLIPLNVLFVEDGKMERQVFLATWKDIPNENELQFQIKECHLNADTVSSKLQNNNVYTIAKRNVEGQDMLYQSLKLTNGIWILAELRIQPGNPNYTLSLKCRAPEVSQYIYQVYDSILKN
# [12] = cytosolic pH regulators acting via V-ATPase – S. cerevisiae, pHLuorin, HTS validation (AID 504600; in the data active means response above about 15%;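 further: plate controls were DMSO for no effect and reference compound for full effect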); details: V-ATPase proton transport, at 10 µM, stronger effect = higher value
# [13] = test system: anti-desmoglein-3 scFv antibody binding to human DSG3; experiment: blockers of pathogenic pemphigus antibody–desmoglein-3 binding – biochemical, validation compound set, bead-based, flow cytometry, pilot screen (AID 588368;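 active means binding below the plate cutoff, the plate median minus 3 SD, with a reading above zero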;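 further: signal is the median channel fluorescence of bead-bound GFP antibody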); details: Protein G beads, DSG3-Fc, scFv-GFP binding, at 10 µM, stronger effect = lower value
# [14] = Nile Red efflux blockade in pump-expressing yeast – validation compound set, multiplex, phenotypic, pilot screen (AID 588506;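 active means efflux inhibition above 0.42, the validation set average plus 4 SD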;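 further: Nile Red retained in cells so higher fluorescence means more efflux inhibition; 0 = negative control wells and 1 = enniatin B 25 µM full block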); details: S. cerevisiae pump-expressing triplex, Nile Red efflux flow cytometry; at 10 µM; stronger effect = higher value; the pumps come from Candida albicans
# [15] = target: ATP-binding cassette sub-family B member 6 (Homo sapiens) (UniProt Q9NP58); experiment: blockers of ABCB6-driven porphyrin uptake – K562-ABCB6 cells, flow cytometry, validation set, pilot screen (AID 588550;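 active means inhibition above the screen-wide mean plus 3 SD, about 51%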;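 further: 0% = DMSO wells and 100% = benzethonium chloride 70 µM positive control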); details: K562-ABCB6 porphyrin accumulation, 1 h, at 10 µM, stronger effect = higher value
# ATP-binding cassette sub-family B member 6 (Homo sapiens), sequence (Q9NP58 whole entry, looked up): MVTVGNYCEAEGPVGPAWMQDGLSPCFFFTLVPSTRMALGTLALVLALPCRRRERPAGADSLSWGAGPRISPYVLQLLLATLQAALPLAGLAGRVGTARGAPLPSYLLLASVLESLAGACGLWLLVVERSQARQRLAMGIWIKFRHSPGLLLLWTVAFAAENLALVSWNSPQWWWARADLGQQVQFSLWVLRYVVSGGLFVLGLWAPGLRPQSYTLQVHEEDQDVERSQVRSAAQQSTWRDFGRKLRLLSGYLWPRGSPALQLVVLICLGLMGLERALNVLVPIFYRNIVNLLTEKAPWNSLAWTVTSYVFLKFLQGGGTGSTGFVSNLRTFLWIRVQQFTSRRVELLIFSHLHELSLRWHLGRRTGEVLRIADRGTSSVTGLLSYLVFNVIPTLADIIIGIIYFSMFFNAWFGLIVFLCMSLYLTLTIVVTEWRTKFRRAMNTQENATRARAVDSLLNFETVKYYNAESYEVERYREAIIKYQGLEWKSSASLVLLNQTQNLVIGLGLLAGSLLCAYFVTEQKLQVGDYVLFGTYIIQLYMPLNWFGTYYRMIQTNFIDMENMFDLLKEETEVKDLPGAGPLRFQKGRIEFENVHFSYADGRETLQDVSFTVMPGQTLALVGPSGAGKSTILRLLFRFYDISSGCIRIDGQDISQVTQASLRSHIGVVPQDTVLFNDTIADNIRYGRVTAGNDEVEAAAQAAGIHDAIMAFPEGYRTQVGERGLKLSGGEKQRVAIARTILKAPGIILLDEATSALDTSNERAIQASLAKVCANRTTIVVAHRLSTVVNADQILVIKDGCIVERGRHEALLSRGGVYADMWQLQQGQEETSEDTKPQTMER
# [16] = AML differentiation inducers, ER-HoxA9 marrow cells – cell-based, GFP/MAC1 double positive, flow cytometry, validation set, primary screen (AID 588685); details: stronger effect = higher value, normalized: vehicle 0, fulvestrant 100;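 further: compound exposure lasts four days before antibody staining and flow analysis; 0% = DMSO wells and 100% = 5 µM fulvestrant positive control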
Structure (SMILES),percent of DMSO control GFP [1],GFP response vs DMSO [2],percent response of DMSO control [3],GFP response vs DMSO [4],"GFP response, % of DMSO [5]",double positive events [6] [%],vesicle binding response [6],inhibition [7],superoxide response (% of plate) [8],aptamer binding inhibition [9],response [10],inhibition [11],response [12],binding (% of control) [13],efflux inhibition (fraction of control) [14],inhibition [15],differentiation response [16]
Clc1cc(-c2ccc(/C=N/n3cnnc3)o2)ccc1Br,100% (inactive),103% (inactive),102% (inactive),114% (inactive),99.9% (inactive),56.6,130% (inactive),-3.77% (inactive),97% (inactive),-5% (inactive),-6.37% (inactive),0.75% (inactive),3.36% (inactive),98.8% (inactive),-0.36 (inactive),-9% (inactive),-4.57% (inactive)
Cc1ccc2c(ccc(=S)n2C)c1,103% (inactive),97.2% (inactive),115% (inactive),93.3% (inactive),102% (inactive),54.1,44.4% (active),7.85% (inactive),87.8% (inactive),4% (inactive),-14% (inactive),-3.91% (inactive),0.7% (inactive),97.7% (inactive),-0.01 (inactive),19% (inactive),1.22% (inactive)
O=C(Nc1ccc(F)c([N+](=O)[O-])c1)c1ccc2c(c1)OCCO2,106% (inactive),103% (inactive),104% (inactive),108% (inactive),100% (inactive),63,5830% (inactive),-1.49% (inactive),94% (inactive),2% (inactive),1.51% (inactive),-13.5% (inactive),3.69% (inactive),92.4% (inactive),-0.01 (inactive),15% (inactive),5.13% (inactive)
CC(C)C1CC(CCNCc2ccc(N(C)C)cc2)(c2ccccc2)CCO1 (stereo not drawn),95.2% (inactive),105% (inactive),118% (inactive),76.5% (inactive),87.7% (inactive),58.6,200% (inactive),9.37% (inactive),112% (inactive),-4% (inactive),3.92% (inactive),-7.09% (inactive),0.42% (inactive),111% (inactive),-0.09 (inactive),8% (inactive),-1.64% (inactive)
COc1ccc2[nH]c(CN3CCN(CC(C)C)C(CCO)C3)c(C)c2c1 (stereo not drawn),98.8% (inactive),105% (inactive),94.8% (inactive),105% (inactive),98% (inactive),61.7,231% (inactive),-3.16% (inactive),95.8% (inactive),3% (inactive),-3.42% (inactive),-1.65% (inactive),2.28% (inactive),97.4% (inactive),-0.06 (inactive),6% (inactive),-4% (inactive)
COc1ccc2[nH]c3c(=O)n(/N=C/[C@H]4C(C)C=C(C)CC4C)c(=O)[nH]c3c2c1 (stereo partly drawn),99.9% (inactive),109% (inactive),92% (inactive),107% (inactive),102% (inactive),57.4,6260% (inactive),6.4% (inactive),95.3% (inactive),3% (inactive),5.28% (inactive),32.4% (inactive),-6.18% (inactive),98.7% (inactive),0.22 (inactive),1% (inactive),-28% (inactive)
COc1cc(SC)ccc1C(=O)NC(C)C,102% (inactive),101% (inactive),99.6% (inactive),101% (inactive),94.9% (inactive),58.7,171% (inactive),-9.98% (inactive),97.8% (inactive),-1% (inactive),-0.58% (inactive),-4.67% (inactive),1.52% (inactive),101% (inactive),-0.13 (inactive),6% (inactive),-21.6% (inactive)
OCCN(Cc1nc(-c2ccc3c(c2)OCO3)no1)Cc1cccs1,97.6% (inactive),102% (inactive),91.3% (inactive),109% (inactive),89.4% (inactive),65.7,118% (inactive),9.63% (inactive),88.2% (inactive),1% (inactive),23.6% (inactive),-7.29% (inactive),-1.85% (inactive),109% (inactive),-0.28 (inactive),6% (inactive),15.9% (inactive)
COc1ccc(Cc2noc(CN(C)CCN3CCc4ccccc4C3)n2)cc1OC,103% (inactive),105% (inactive),109% (inactive),91.4% (inactive),103% (inactive),65.2,232% (inactive),-8.75% (inactive),95% (inactive),6% (inactive),-6.59% (inactive),-8.41% (inactive),0.56% (inactive),104% (inactive),-0.1 (inactive),-12% (inactive),5.13% (inactive)
